The values below come from PubChem BioAssay AID2098 (Broad Institute, 2009).

The whole screen tested about 300,000 compounds, of which about 2,300 (0.77%) were called active.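 Rule for the calls: active = more than half of replicate wells show activity change below -50%, luminescence cut by over half; inconclusive = some wells, but at most half, below -50%; inactive = no replicate well below -50%.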 Only a selection was taken, and actives are over-represented in it overall.

A short description of this test: blocking HSF1-driven luciferase expression – cell-based, NIH3T3, luminescence, primary screen (AID 2098).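 Note: luciferase reports HSF-1 transcriptional activity via heat shock element; 0% = median of DMSO wells and -100% = zero luminescence signal.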 Conditions: NIH3T3-HGL HSE-luciferase, MG132-induced, luminescence 8 h; active compounds read low; screened at 7.5 µM (by protocol).
As to `O=S(=O)(NCc1ccccn1)c1ccc(Br)s1`, the activity change, negative = inhibition was -3.36% (inactive).
Regarding `COc1cc(OC)c(C(=O)NC2CCCCCC2)cc1OC`, the activity change, negative = inhibition was 2.19% (inactive).
For `Cc1cccc(NC(=O)c2nc[nH]c2C(=O)NCC(=O)OCc2ccccc2)c1`, the activity change, negative = inhibition was -13.1% (inactive).
Turning to `CCOc1ccc2nc(NC(=O)c3cc([N+](=O)[O-])ccc3N3CCOCC3)sc2c1`, the activity change, negative = inhibition is -61.5% (active).
Regarding `CC1CC(C)(C)CC2(C1)NC(=O)N(CC(=O)Nc1nccs1)C2=O` (configuration not stated), the activity change, negative = inhibition was 0.525% (inactive).
As to `COc1cc(C2C(C(=O)c3cccs3)=C(O)C(=O)N2CCN2CCOCC2)ccc1OCCC(C)C` (configuration not stated), the activity change, negative = inhibition is -1.71% (inactive).
Turning to `CSc1ccc(S(=O)(=O)NCC(=O)OCC(=O)NC2(C#N)CCCCC2)cc1[N+](=O)[O-]`, the activity change, negative = inhibition is 4.69% (inactive).
The result for `CCOc1cc(/C=N/NC(=O)c2cccc(S(=O)(=O)N3CCOCC3)c2)ccc1OCC(=O)N(C)C` reads -64.3% (active); that for `COc1ccc2oc(C(=O)OCC(=O)N(CC(C)C)c3c(N)n(Cc4ccccc4)c(=O)[nH]c3=O)c(C)c2c1`, 1.6% (inactive); that for `CC1COc2ccccc2N1C(=O)c1cccnc1Cl` (configuration not stated), -2.12% (inactive).
With `Cc1cccc(C(=O)NCc2nnc(SC(C)C(=O)Nc3nnc(C)s3)n2C)c1` (configuration not stated), the activity change, negative = inhibition was -1.96% (inactive).
Regarding `O=C(N/N=C/c1ccc([N+](=O)[O-])o1)c1cccc(S(=O)(=O)N2CCOCC2)c1`, the activity change, negative = inhibition is 6.48% (inactive).
The figure for `Cn1c(=N)n(CC(O)c2cccs2)c2ccccc21` (configuration not stated) is -12.7% (inactive); for `COc1ccccc1NC(=O)[C@H](COCc1ccccc1)NC(=O)OC(C)(C)C` it is -65.5% (active).
The figure for `O=C(NCCCN1CCCC1=O)c1ccc(S(=O)(=O)Nc2ccccc2)cc1` is 4.74% (inactive); for `N#CCCN(C(=O)COC(=O)c1ccc(S(=O)(=O)N2CCCCCC2)cc1)c1ccccc1` it is 0.525% (inactive).
In the case of `C/C(=N\Nc1nncc2ccccc12)c1ccc(Cl)c([N+](=O)[O-])c1`, the activity change, negative = inhibition was -54.9% (active).
Consider `Cc1ccc(C)c(OCCC(=O)OCC(=O)c2ccc3c(c2)NC(=O)CO3)c1`, for which the activity change, negative = inhibition was 1.77% (inactive).
`O=C(O)c1ccc2c(c1)C(=O)N(NC(=O)c1ccc(O)cc1)C2=O`: the activity change, negative = inhibition was 0.898% (inactive).
The figure for `CCN1C(=O)[C@H]2[C@@H](c3ccc(SC4CCCCC4)c(OC)c3)N[C@@](Cc3ccccc3)(C(=O)OC)[C@H]2C1=O` is 6.65% (inactive).
For the compound `O=[N+]([O-])c1cccc(C=NN=Cc2ccccc2O)c1`, the activity change, negative = inhibition is -25.2% (inactive).
As for `O=C(Nc1cccnc1)c1ccc(Cl)c([N+](=O)[O-])c1`, the activity change, negative = inhibition was -4.95% (inactive).
The result for `C[C@@H]1O[C@@H](OC[C@H]2O[C@@H](Oc3c(-c4ccc(O)cc4)oc4cc(O)cc(O)c4c3=O)[C@H](O)[C@@H](O)[C@@H]2O)[C@H](O)[C@H](O)[C@H]1O` reads 2.53% (inactive).
For the compound `CCOc1ccc(NC(=O)CN(C)C(=O)COc2cccc(CC)c2)cc1OCC`, the activity change, negative = inhibition was 3.71% (inactive).
Consider `COC(=O)CCCC1=CC2=CC(=O)C(C)(OC(=O)c3cccs3)C(=O)C2=CN1CC1CC1` (configuration not stated), for which the activity change, negative = inhibition is -2.87% (inactive).
With `COC(=O)C1=CN(C)C=C(C(=O)OC)C1c1ccc(Cl)cc1Cl`, the activity change, negative = inhibition was 6.26% (inactive).
`COc1ccc(CN2[C@@H](CC(=O)O)c3cc(F)ccc3S2(=O)=O)cc1`: the activity change, negative = inhibition is -5.27% (inactive).
As for `O=S(=O)(Nc1ccc(-c2ccc(N3CCOCC3)nn2)cc1)c1cc(Cl)ccc1Cl`, the activity change, negative = inhibition is 11.6% (inactive).
Turning to `O=C(CCC1CCCCC1)Nc1cc(C(F)(F)F)ccc1N1CCOCC1`, the activity change, negative = inhibition is 3.1% (inactive).
Take `COc1ccccc1Cc1nc(-c2ccc(C)cc2)no1`: the activity change, negative = inhibition is 12% (inactive).
On to `CCc1c(C)nc(N2CCN(Cc3ccccc3)CC2)[nH]c1=O`, for which the activity change, negative = inhibition was -0.365% (inactive).
`O=C(COC(=O)Cc1c[nH]c2ccccc12)NCCc1ccccc1`: the activity change, negative = inhibition was -4.81% (inactive).
The result for `COc1ccc(C(=O)Nc2ccccc2C(=O)N/N=C/c2ccc(O)c(OC)c2)cc1` reads -88.5% (active).
Consider `O=C(CCl)Nc1ccc(Sc2ccc(NC(=O)CCl)cc2)cc1`, for which the activity change, negative = inhibition was -61.6% (active).
For the compound `CCc1ccnc(NC(=O)Nc2ccc(OCc3ccccc3)cc2)c1`, the activity change, negative = inhibition is -11.4% (inactive).
For the compound `CN(Cc1ccccc1F)C(=O)C(Cc1ccccc1)NC(=O)c1ccccc1` (configuration not stated), the activity change, negative = inhibition is 1.87% (inactive).
On to `C=C1CCN([C@@H](Cc2ccccc2)C(=O)N2CCOCC2)S(=O)(=O)c2ccccc21`, for which the activity change, negative = inhibition is -0.215% (inactive).
As for `C=CCNC(=O)C1CC2c3ccccc3C1c1ccccc12` (configuration not stated), the activity change, negative = inhibition was -1.08% (inactive).
`COc1ccc(/C=N/NC(=O)CNC(=O)c2ccc(S(=O)(=O)N3CCCC3)cc2)c(OC)c1`: the activity change, negative = inhibition is -4.96% (inactive).
On to `Cc1cc(=O)oc2cc(NC(=O)C(C)Oc3ccccc3)ccc12` (configuration not stated), for which the activity change, negative = inhibition is 1.47% (inactive).
On to `CCn1ccnc1CN(C)C(=O)c1cc(COc2ccc(-n3cncn3)cc2)on1`, for which the activity change, negative = inhibition is -9.56% (inactive).
Take `Cc1ccn2c(=O)c(NC(=O)c3cccc4ccccc34)c(C)nc2c1`: the activity change, negative = inhibition is -1.23% (inactive).
The result for `CCN(CC)c1ccc(NC(=O)c2ccc(=O)[nH]c2)cc1S(=O)(=O)Nc1ccc(OC)cc1` reads 2.04% (inactive); that for `COc1ccc(CNC(=O)COC(=O)CCS(=O)(=O)c2ccc(C)cc2)cc1OC`, -1.13% (inactive).
As to `COc1ccc(C2=NN(c3nc4ccccc4s3)C(=O)C2)cc1`, the activity change, negative = inhibition was 1.26% (inactive).
For `CCCC(=O)N1c2ccccc2NC2=C(C(=O)CCC2)C1c1ccc(F)cc1` (configuration not stated), the activity change, negative = inhibition was -0.85% (inactive).
`CC1(OC(=O)CCc2ccccc2)C(=O)C=C2C=C(c3ccc(C#N)cc3)N(CCc3ccccn3)C=C2C1=O` (configuration not stated): the activity change, negative = inhibition was -80.1% (active).
`CCC(C)(NC(=O)c1ccccn1)C(=O)NC1CCCCC1` (configuration not stated): the activity change, negative = inhibition was -54.6% (active).
With `COC(=O)c1ccc(OCC(O)CN(CCO)CC(O)Cn2ccc3ccccc32)cc1` (configuration not stated), the activity change, negative = inhibition is -1.93% (inactive).
The figure for `CC1(c2ccc(Cl)cc2Cl)NC(=O)N(CC(=O)Nc2cccnc2Cl)C1=O` (configuration not stated) is 1.88% (inactive); for `COc1ccc(C(C)NC(=S)NC2CCCCC2)cc1OC` (configuration not stated) it is -74.6% (active); for `COc1ccc(-c2nnc(SCC(=O)Nc3cccnc3Cl)n2C)cc1` it is -3.85% (inactive).
The figure for `NC(=O)c1ccsc1NC(=O)COC(=O)Cc1n[nH]c(=O)c2ccccc12` is -1.64% (inactive); for `CCCc1nc(-c2ccccc2O)n(-c2ccccc2)n1` it is -81.9% (active); for `COc1cc(/C=N/NC(=O)c2ccc(N3CCCC3=O)cc2)ccc1O` it is -2.17% (inactive).
For the compound `COc1ccccc1NC(=O)C(C)OC(=O)CC1CCCC1` (configuration not stated), the activity change, negative = inhibition was -4.1% (inactive).
As to `Cc1sc(NC(=O)c2ccc3ncsc3c2)c(C(N)=O)c1C`, the activity change, negative = inhibition was 18.5% (inactive).
With `O=C(Cn1c(=O)n(Cc2ccco2)c(=O)c2ccccc21)NCC1CCCO1` (configuration not stated), the activity change, negative = inhibition was 0.503% (inactive).
`COc1ccc(-n2nnnc2-c2nc3ccccc3s2)cc1`: the activity change, negative = inhibition was -65.3% (active).
The figure for `COc1ccc(S(=O)(=O)NCC(c2ccco2)N2CCOCC2)cc1` (configuration not stated) is 5.28% (inactive); for `CN1CCN(C2Cc3ccc(Cl)cc3Sc3ccc(F)cc32)CC1` (configuration not stated) it is -0.795% (inactive).
In the case of `CC(C)c1ccc(NC(=O)C2CCCN(S(=O)(=O)c3cccnc3)C2)cc1` (configuration not stated), the activity change, negative = inhibition was -2.05% (inactive).
The result for `O=S(=O)(Nc1ccc(O)c2ccccc12)c1ccc(OC(F)(F)F)cc1` reads -59.7% (active).
Turning to `CCC(=O)N1CCc2cc(Br)c(S(=O)(=O)NCCN3CCCCC3CC)cc21` (configuration not stated), the activity change, negative = inhibition was -1.08% (inactive).
Consider `O=C(c1ccc(F)c(S(=O)(=O)N2CCOCC2)c1)N(CCc1ccccc1)Cc1ccccc1`, for which the activity change, negative = inhibition was 5.02% (inactive).
For the compound `O=C(Nc1nnc(S(=O)(=O)N2CCCCCC2)s1)c1cccc(Br)c1`, the activity change, negative = inhibition is -56% (active).
In the case of `NS(=O)(=O)c1ccc(CNC(=O)c2cnccn2)cc1`, the activity change, negative = inhibition was -54.3% (active).
Take `CC1(c2nnc(Cc3ccccc3)o2)CC(c2ccccc2F)=NO1` (configuration not stated): the activity change, negative = inhibition was -1.4% (inactive).
The result for `COc1ccccc1C(=O)NCCC(=O)NCC(c1ccco1)N1CCCCC1` (configuration not stated) reads -1.06% (inactive); that for `COc1ccc(/C=N/NC(=O)Nc2ccc3nsnc3c2)c(OC)c1`, 15.1% (inactive); that for `COc1ccc(/C=C2/S/C(=N/N=C3\CC4CCC3(C)C4(C)C)NC2=O)cc1` (configuration not stated), -80.6% (active).
As to `C=CCOC(=O)C1=C[C@H](c2ccc(Br)cc2)C[C@H](OCCCCO)O1`, the activity change, negative = inhibition is -3.77% (inactive).
Regarding `O=[N+]([O-])c1cccc(S(=O)(=O)NCc2ccccn2)c1`, the activity change, negative = inhibition was -1.49% (inactive).
For `c1c2c(cc3sc(N4CCCCC4)nc13)OCCO2`, the activity change, negative = inhibition is -55.1% (active).
As for `Cc1ccc(C)c(OCCC(=O)Nc2cccc(S(=O)(=O)N3CCCC3)c2)c1`, the activity change, negative = inhibition is 3.66% (inactive).
The result for `CN(C)CCCNC(=S)N1CCC(c2nc3ccccc3[nH]2)CC1` reads -2.77% (inactive); that for `Cc1ccc(CNS(=O)(=O)CCNC(=O)c2ccccc2)cc1`, -2.85% (inactive).
On to `CCSc1ncc(Cl)c(C(=O)Nc2cc(C)ccc2C)n1`, for which the activity change, negative = inhibition is 3.48% (inactive).
The result for `COc1ccc(NC(=O)CN(C)C(=O)c2ccc(COc3ccccc3)o2)cc1` reads 3.16% (inactive).
The result for `CCCc1cc(=O)[nH]c2nnc(SCC(=O)Nc3nnc(SCC)s3)n12` reads -2.82% (inactive); that for `Cc1ccc(C)c(NC(=S)NCC(c2cccnc2)N2CCOCC2)c1` (configuration not stated), -6.11% (inactive); that for `COC(=O)C1=CN(c2ccc(F)c(F)c2)C=C(C(=O)OC)C1c1ccc([N+](=O)[O-])cc1`, -77.3% (active).
For the compound `CC(=O)O[C@H]1CC[C@@]2(C)[C@@H](CC[C@@H]3[C@@H]2CC[C@]2(C)[C@@H](C(C)(C)O)C[C@@H]32)C1`, the activity change, negative = inhibition is -1.58% (inactive).
With `Cc1csc(SCC(=O)Nc2sccc2C#N)n1`, the activity change, negative = inhibition is 9.14% (inactive).
Consider `O=C(Nc1ccnn1C1CCN(Cc2cccc(OCCO)c2)CC1)C1CCCC1`, for which the activity change, negative = inhibition is -3.05% (inactive).
As for `C=CCOc1ccc(/C=C2\SC(=S)N(CCC(=O)O)C2=O)cc1`, the activity change, negative = inhibition was -55% (active).
Regarding `COc1ccc(Cn2c(=O)sc3ccccc32)cc1OC`, the activity change, negative = inhibition is -4.6% (inactive).
